Our source for the growth values is PubChem BioAssay (NCI).

Test systems include SR leukemia; RPMI-8226 leukemia; OVCAR-8 ovarian; OVCAR-5 ovarian; OVCAR-4 ovarian; IGROV1 ovarian; OVCAR-3 ovarian; HS 578T breast; NCI/ADR-RES ovarian; T-47D breast; BT-549 breast; MDA-MB-435 melanoma; SW-620 colon; MCF7 breast; HCT-116 colon; HCC-2998 colon; KM12 colon; SK-OV-3 ovarian.
Test in all cases: NCI-60 one-dose screen, 48 h (100 = growth as untreated, 0 = no growth, -100 = all killed)
What all share (conditions): 10 µM unless noted

This is part of a sample that, as a whole, favours compounds with a hit. Of some 83,000 tested, about 20% had one in any assay.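 Plates (96-well) were seeded with cells, treated with compound at one concentration, and incubated for 48 hours before percent growth was determined.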 Values without a mark were called inactive. Active and inactive are the calls of the source. Rule for the calls: active = growth percent below 10; inactive = the rest.

In the case of `COc1ccccc1S(=O)(=O)Nc1ccc2c3c(cc(CCC(=O)NCCCCNc4cccc5c4C(=O)N(C4CCC(=O)NC4=O)C5=O)cc13)C(=O)N2C` (stereo unspecified), the growth in the assay on SR leukemia was 13.9%; in the assay on RPMI-8226 leukemia, 53.6%; in the assay on OVCAR-8 ovarian it was 4.39% (active); in the assay with OVCAR-5 ovarian it was 42%; in the assay with OVCAR-4 ovarian, -19.8% (active); with IGROV1 ovarian it was -9.53% (active). For the same compound, the growth is 30% in the assay on OVCAR-3 ovarian; -17.8% (active) in the assay with HS 578T breast; 88.2% with NCI/ADR-RES ovarian; 3.74% (active) with T-47D breast; -10.9% (active) in the assay with BT-549 breast; 23.2% in the assay with MDA-MB-435 melanoma. Further, the growth in the assay on SW-620 colon was 7.68% (active); in the assay with MCF7 breast, 6.07% (active); in the assay on HCT-116 colon, 46.2%; in the assay with HCC-2998 colon, 10.9%; in the assay on KM12 colon, 20.2%.

For the compound `OC1(c2ccccc2)c2ccccc2N(c2ccccc2)c2ccc(Cl)cc21` (stereo unspecified), the growth is -28.7% (active) with SR leukemia; -6.58% (active) in the assay with RPMI-8226 leukemia; -45% (active) with OVCAR-8 ovarian; -72.3% (active) in the assay with OVCAR-5 ovarian; -82.8% (active) in the assay on OVCAR-4 ovarian; -89.3% (active) in the assay with SK-OV-3 ovarian. Besides, the growth was -98.1% (active) in the assay with OVCAR-3 ovarian; 4.35% (active) in the assay with HS 578T breast; 14.8% with NCI/ADR-RES ovarian; -85.1% (active) with T-47D breast; -78.7% (active) with BT-549 breast; -81.5% (active) in the assay with MDA-MB-435 melanoma. In addition, the growth in the assay on SW-620 colon is -85.7% (active); in the assay with MCF7 breast it was -88% (active); with HCT-116 colon, -85.9% (active); in the assay on KM12 colon it was -87.6% (active).

For `C=C(C)[C@@H]1CC[C@]2(CO)CC[C@]3(C)[C@H](CC[C@@H]4[C@@](C)(CCCN)[C@H](C(=C)C)CC[C@]43C)[C@@H]12`, the growth is -14% (active) with SR leukemia; -43.2% (active) in the assay on RPMI-8226 leukemia; -40.4% (active) with OVCAR-8 ovarian; -78.5% (active) in the assay with OVCAR-5 ovarian; -67.8% (active) in the assay on OVCAR-4 ovarian; -82.4% (active) with SK-OV-3 ovarian. The growth was -52.3% (active) with HS 578T breast; -80.4% (active) in the assay with NCI/ADR-RES ovarian; -40.5% (active) in the assay with T-47D breast; -92.8% (active) in the assay with BT-549 breast; -97% (active) in the assay on MDA-MB-435 melanoma; -89.5% (active) with SW-620 colon. Moreover, the growth was -89.3% (active) with MCF7 breast, -88.3% (active) in the assay on HCT-116 colon, -80.1% (active) with HCC-2998 colon and -79.6% (active) with KM12 colon.

`N=C(N)c1ccc(OCCSCCOc2ccc(C(=N)N)cc2)cc1`: the growth with SR leukemia is 73.1%; in the assay on RPMI-8226 leukemia it was 73.9%; in the assay on OVCAR-8 ovarian, 64%; in the assay with OVCAR-5 ovarian it was 77.6%; in the assay on OVCAR-4 ovarian, 64.7%; in the assay with SK-OV-3 ovarian, 82%. In addition, the growth in the assay with OVCAR-3 ovarian was 86.4%; in the assay with HS 578T breast, 85.4%; in the assay on NCI/ADR-RES ovarian, 97.7%; in the assay on T-47D breast, 50.5%; in the assay on BT-549 breast, 11.1%; in the assay with MDA-MB-435 melanoma it was 79.9%. The growth in the assay with MCF7 breast is 58.1%; with HCT-116 colon it was 68.4%; with HCC-2998 colon, 79.7%; in the assay with KM12 colon it was 62.2%.

In the case of `CCCCCc1ccc(S(=O)(=O)Nc2cc(-c3csc(NC(C)=O)n3)ccc2N2CCN(C)CC2)cc1`, the growth with SR leukemia is 14.1%; in the assay with RPMI-8226 leukemia, -28.7% (active); in the assay with OVCAR-8 ovarian, 70.1%; in the assay with OVCAR-5 ovarian, 85.3%; with OVCAR-4 ovarian, 66%; with IGROV1 ovarian it was 62.1%. Moreover, the growth is 75.6% with OVCAR-3 ovarian; 67.3% with HS 578T breast; 61.2% with NCI/ADR-RES ovarian; 58.8% in the assay with T-47D breast; 63.9% in the assay with BT-549 breast; -45.4% (active) with MDA-MB-435 melanoma. Also, the growth is -25.9% (active) with SW-620 colon; 9.36% (active) in the assay on MCF7 breast; 3.98% (active) with HCT-116 colon; -26.9% (active) in the assay on HCC-2998 colon; 74.1% with KM12 colon.

Regarding `CC(=O)Nc1sc2c(c1-c1nc3ccccc3s1)CNC2`, the growth is 6% (active) with SR leukemia; 19.1% with RPMI-8226 leukemia; 23.4% in the assay on OVCAR-8 ovarian; 41.8% with OVCAR-5 ovarian; 33.4% in the assay with OVCAR-4 ovarian; 15.9% with SK-OV-3 ovarian. Further, the growth was 36.3% in the assay with OVCAR-3 ovarian; 51.3% with HS 578T breast; 4.49% (active) in the assay on T-47D breast; 58.1% in the assay on BT-549 breast; 29.7% in the assay with MDA-MB-435 melanoma; 18.8% with SW-620 colon. The growth is 5.45% (active) in the assay with MCF7 breast, 18.8% in the assay with HCT-116 colon, 33.6% in the assay on HCC-2998 colon and 22.8% in the assay on KM12 colon.

Consider `CN(C)CCCn1c2c(c3ccncc3c1=O)C(=O)c1ccccc1-2`, for which the growth with SR leukemia is -26% (active); with RPMI-8226 leukemia it was -22.7% (active); in the assay with OVCAR-8 ovarian it was 0.796% (active); in the assay on OVCAR-5 ovarian, 0.243% (active); in the assay on OVCAR-4 ovarian it was -8.01% (active); in the assay with SK-OV-3 ovarian it was 34.8%. Also, the growth in the assay on OVCAR-3 ovarian is -12.3% (active); in the assay with HS 578T breast it was 19.8%; with NCI/ADR-RES ovarian, -23.5% (active); with T-47D breast, -12.3% (active); in the assay on BT-549 breast it was 3.87% (active); in the assay on MDA-MB-435 melanoma, 7.89% (active). Further, the growth in the assay with SW-620 colon is -28.1% (active); in the assay with MCF7 breast it was 1.65% (active); with HCT-116 colon, -18.7% (active); in the assay with KM12 colon, -12.6% (active).

As to `CN(C)CCn1c(=O)c2ccccc2n2nc3ccccc3c12`, the growth in the assay on SR leukemia is 46.8%; in the assay with RPMI-8226 leukemia it was 101%; in the assay on OVCAR-8 ovarian it was 79.2%; in the assay on OVCAR-5 ovarian, 105%; in the assay on OVCAR-4 ovarian, 83.9%; in the assay on SK-OV-3 ovarian it was 94.5%. Further, the growth in the assay with OVCAR-3 ovarian was 99.2%; with HS 578T breast it was 97.8%; in the assay with NCI/ADR-RES ovarian, 76.7%; with T-47D breast, 99.8%; with BT-549 breast it was 103%; with MDA-MB-435 melanoma, 100%. Also, the growth in the assay with SW-620 colon was 64.2%; with MCF7 breast, 72.6%; in the assay with HCC-2998 colon, 99.8%; in the assay on KM12 colon it was 95%.

Regarding `Cc1ccc(S(=O)(=O)OCC#CCOS(=O)(=O)c2ccc(C)cc2)cc1`, the growth is 10.8% with SR leukemia; 20.2% with RPMI-8226 leukemia; 34.6% in the assay with OVCAR-8 ovarian; 112% in the assay with OVCAR-5 ovarian; 98.3% in the assay with SK-OV-3 ovarian; -40.2% (active) in the assay on IGROV1 ovarian. In addition, the growth in the assay with OVCAR-3 ovarian was 12.4%; in the assay with HS 578T breast it was 62.4%; in the assay with NCI/ADR-RES ovarian it was 31%; in the assay on BT-549 breast, 54.9%; in the assay on MDA-MB-435 melanoma, 49.3%; in the assay on SW-620 colon, 51.2%. In addition, the growth is 31% with MCF7 breast, 24.7% with HCT-116 colon, 81.6% with HCC-2998 colon and 60.9% in the assay on KM12 colon.
